{"source": "PubChem BioAssay (NCATS)", "note": "Records with an inconclusive call do not appear. Where a call stands in place of a potency, no number is given. Calls of active or inactive are those of the source. Calls follow the shape of the dose curve; as a rule, active = well fitted curve in the direction sought with a large enough effect; inconclusive = small, poorly fitted or top-dose-only effect, or another doubt; inactive = no such curve, though single readings can be large; an effect the other way counts as inactive or inconclusive."}
{"target": "Cytochrome P450 3A4 (Homo sapiens) (UniProt P08684)", "sequence (P08684 whole entry, looked up)": "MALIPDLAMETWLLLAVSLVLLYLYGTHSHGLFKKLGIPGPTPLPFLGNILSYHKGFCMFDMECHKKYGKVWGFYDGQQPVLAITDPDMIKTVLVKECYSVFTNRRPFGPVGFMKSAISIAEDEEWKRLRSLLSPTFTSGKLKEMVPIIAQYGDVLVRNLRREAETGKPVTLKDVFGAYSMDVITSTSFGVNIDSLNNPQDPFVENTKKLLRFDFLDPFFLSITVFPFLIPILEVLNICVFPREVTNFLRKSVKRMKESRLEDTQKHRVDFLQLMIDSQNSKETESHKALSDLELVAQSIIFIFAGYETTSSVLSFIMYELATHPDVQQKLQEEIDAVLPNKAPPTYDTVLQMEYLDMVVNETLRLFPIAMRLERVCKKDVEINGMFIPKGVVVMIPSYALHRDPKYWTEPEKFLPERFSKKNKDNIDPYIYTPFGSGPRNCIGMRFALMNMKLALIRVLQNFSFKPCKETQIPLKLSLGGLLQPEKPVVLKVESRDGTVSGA", "test": "qHTS Assay for Activators of Cytochrome P450 3A4 (AID 885); also: nearly all actives have a fitted effect of over 65% in size", "details": "recombinant CYP3A4, Luciferin-PPXE luminescence, 60 min; series mostly up to 57.1 µM", "method_in_brief": "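Quantitative HTS format: compounds preincubated with 20nM human CYP3A4 and Luciferin-PPXE substrate at KM, reaction started by NADPH regeneration, stopped after 60 min, luciferase luminescence read 20 min later.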"}
{"smiles": "COc1ccc2[nH]cc(CCNc3ncncc3-c3ccccc3CN(C)C)c2c1", "Potency": "inactive"}
{"smiles": "Cc1ccccc1-c1nc(-n2ccnc2)c2ccccc2n1", "Potency": "inactive"}
{"smiles": "COc1ccccc1CNc1ccnc(-c2ccccc2C(F)(F)F)n1", "Potency": "inactive"}
{"smiles": "COc1ccccc1-c1nc(NCc2cnc(C)cn2)c2ccccc2n1", "Potency": "inactive"}
{"smiles": "COCCNc1ncnc2ccc(-c3ccccc3CN(C)C)cc12", "Potency": "inactive"}
{"smiles": "Cc1cccc(CNc2ccnc(-c3ccccc3CN(C)C)n2)c1", "Potency": "inactive"}
{"target": "Cytochrome P450 2D6 (Homo sapiens) (UniProt P10635)", "sequence (P10635 whole entry, looked up)": "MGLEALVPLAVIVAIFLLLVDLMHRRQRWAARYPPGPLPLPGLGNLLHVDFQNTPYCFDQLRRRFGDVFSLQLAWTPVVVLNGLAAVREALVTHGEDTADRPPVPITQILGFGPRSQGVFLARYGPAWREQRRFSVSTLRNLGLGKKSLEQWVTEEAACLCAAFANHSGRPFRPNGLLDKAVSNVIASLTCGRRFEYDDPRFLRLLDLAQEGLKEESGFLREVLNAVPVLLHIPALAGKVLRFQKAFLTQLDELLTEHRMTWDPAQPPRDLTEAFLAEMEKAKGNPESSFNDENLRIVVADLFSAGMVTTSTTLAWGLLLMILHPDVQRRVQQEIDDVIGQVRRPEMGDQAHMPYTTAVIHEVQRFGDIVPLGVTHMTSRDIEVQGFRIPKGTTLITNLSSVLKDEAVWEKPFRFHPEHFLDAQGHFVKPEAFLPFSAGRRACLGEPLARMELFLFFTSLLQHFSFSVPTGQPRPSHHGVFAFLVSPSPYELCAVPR", "test": "qHTS Assay for Inhibitors and Substrates of Cytochrome P450 2D6 (AID 891); also: potency is read from the fitted curve at half-maximal effect; nearly all actives have a fitted effect of over 60% in size", "details": "recombinant CYP2D6, luciferin-ME EGE luminescence; series mostly up to 57.1 µM", "method_in_brief": "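Human CYP2D6 (5 nM) with 30 uM Luciferin-ME EGE (at Km) in 100 mM KPO4, compound preincubated 10 min, then NADPH regeneration system for 60 min at room temperature. Luciferin read by luminescence; normalized to 1.43 uM quinidine.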"}
{"smiles": "CN(C)Cc1ccccc1-c1nc(N(C)Cc2ccco2)c2ccccc2n1", "Potency": "0.794 µM (active)"}
{"smiles": "COCC(=O)N1CCC2(CCN(Cc3ccncc3)CC2)CC1", "Potency": "6.31 µM (active)"}
{"smiles": "Cc1cccc(CNc2ccnc(-c3ccccc3CN(C)C)n2)c1", "Potency": "2.51 µM (active)"}
{"target": "Cytochrome P450 2C19 (Homo sapiens) (UniProt P33261)", "sequence (P33261 whole entry, looked up)": "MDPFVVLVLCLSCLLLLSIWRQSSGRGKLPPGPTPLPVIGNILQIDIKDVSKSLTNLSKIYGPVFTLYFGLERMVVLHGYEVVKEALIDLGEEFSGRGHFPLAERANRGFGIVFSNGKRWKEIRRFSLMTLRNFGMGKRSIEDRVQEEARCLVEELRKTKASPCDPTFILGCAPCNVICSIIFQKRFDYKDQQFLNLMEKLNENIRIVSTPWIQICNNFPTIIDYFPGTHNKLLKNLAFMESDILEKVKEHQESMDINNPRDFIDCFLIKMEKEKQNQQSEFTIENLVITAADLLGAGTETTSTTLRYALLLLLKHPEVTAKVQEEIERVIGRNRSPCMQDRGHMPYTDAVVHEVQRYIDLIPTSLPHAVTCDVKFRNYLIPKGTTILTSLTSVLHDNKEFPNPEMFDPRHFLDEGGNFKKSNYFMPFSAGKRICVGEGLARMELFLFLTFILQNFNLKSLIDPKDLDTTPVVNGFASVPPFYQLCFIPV", "test": "qHTS Assay for Inhibitors and Substrates of Cytochrome P450 2C19 (AID 899); also: nearly all actives have a fitted effect of over 60% in size; also: potency is read from the fitted curve at half-maximal effect", "details": "recombinant CYP2C19, luciferin-H EGE luminescence; series mostly up to 57.1 µM", "method_in_brief": "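Reactions contain 5nM enzyme, 10uM Luciferin-H EGE (KM) and 50mM KPO4; compound preincubates 10 min at 37C, NADPH regeneration starts turnover for 60 min. Luminescence after detection reagent gives activity.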"}
{"smiles": "COc1ccccc1-c1ccc2ncnc(N(C)C)c2c1", "Potency": "0.501 µM (active)"}
{"smiles": "COc1ccc2[nH]cc(CCNc3ncnc4ccc(-c5ccc(C(=O)N(C)C)cc5)cc34)c2c1", "Potency": "7.94 µM (active)"}
{"smiles": "COc1ccc2[nH]cc(CCNc3cc(-c4ccoc4)ncn3)c2c1", "Potency": "5.01 µM (active)"}
{"smiles": "Cc1cccc(CNc2nc(-c3ccoc3)nc3ccccc23)c1", "Potency": "7.94 µM (active)"}
{"smiles": "CNc1nc(-c2ccccc2OC)nc2ccccc12", "Potency": "inactive"}
{"smiles": "COc1ccccc1-c1cncnc1NCc1cccc(C)c1", "Potency": "0.398 µM (active)"}
{"smiles": "COCC(=O)N1CCC2(CCN(Cc3ccncc3)CC2)CC1", "Potency": "0.0251 µM (active)"}
{"smiles": "Cc1cccc(CNc2nc(-c3cccc(NS(C)(=O)=O)c3)nc3ccccc23)c1", "Potency": "2.51 µM (active)"}
{"smiles": "Cc1ccccc1-c1nc(-n2ccnc2)c2ccccc2n1", "Potency": "5.01 µM (active)"}
{"test_system": "not listed separately", "test": "Confirmation and Secondary Assay for Modulators of Hemoglobin Beta Chain Splicing at IVS2 654 locus (AID 910);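 also: HeLa cells stably carrying EGFP split by mutant beta-globin IVS2-654 intron; per-well total GFP intensity by laser scanning cytometry after 2-day treatment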", "details": "HeLa EGFP-654 splicing reporter, GFP fluorescence, 48 h; series mostly up to 38.3 µM", "method_in_brief": "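Readout: per-well total peak green fluorescence (488 nm ex, 500–520 nm em) from objects 5–250 µm, reflecting correct splicing of an EGFP-654 reporter. Compounds were applied for 2 days at 37 °C to overnight-plated HeLa EGFP-654 cells; controls were DMSO and 500 nM IVS2-654 PNA.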"}
{"smiles": "CN(Cc1ccco1)c1ccnc(-c2cccc(NS(C)(=O)=O)c2)n1", "Potency": "inactive"}
{"smiles": "Cc1cccc(CNc2ncncc2-c2ccccc2C(F)(F)F)c1", "Potency": "inactive"}
{"smiles": "COc1ccccc1-c1ccc2ncnc(N(C)C)c2c1", "Potency": "inactive"}
{"smiles": "COc1ccc2[nH]cc(CCNc3ncnc4ccc(-c5ccc(C(=O)N(C)C)cc5)cc34)c2c1", "Potency": "inactive"}
{"smiles": "CN(C)Cc1ccccc1-c1ccc2ncnc(NCc3ccccc3)c2c1", "Potency": "inactive"}
{"smiles": "Cc1cccc(CNc2cc(-c3ccc(C(=O)N(C)C)cc3)ncn2)c1", "Potency": "inactive"}
{"smiles": "COc1ccc2[nH]cc(CCNc3cc(-c4ccoc4)ncn3)c2c1", "Potency": "inactive"}
{"smiles": "Cc1cccc(CNc2ccnc(-c3ccc(C(=O)N(C)C)cc3)n2)c1", "Potency": "inactive"}
{"smiles": "CN(C)Cc1ccccc1-c1nc(N(C)Cc2ccco2)c2ccccc2n1", "Potency": "inactive"}
{"smiles": "Cc1cccc(CNc2nc(-c3ccoc3)nc3ccccc23)c1", "Potency": "inactive"}
{"smiles": "Cc1occc(=O)c1O", "Potency": "inactive"}
{"smiles": "CC1=CC(=O)CC(C)(C)C1(O)/C=C/C(C)=C\\C(=O)O", "note": "(stereo not given)", "Potency": "inactive"}
{"smiles": "CNc1nc(-c2ccccc2OC)nc2ccccc12", "Potency": "inactive"}
{"smiles": "COc1ccccc1-c1cncnc1NCc1cccc(C)c1", "Potency": "inactive"}
{"smiles": "c1ccc2c(Nc3ccncc3)nc(-c3ccoc3)nc2c1", "Potency": "inactive"}
{"smiles": "CS(=O)(=O)Nc1cccc(-c2nc(N3CCOCC3)c3ccccc3n2)c1", "Potency": "inactive"}
{"smiles": "COS(C)(=O)=O", "Potency": "inactive"}
{"smiles": "Cc1cccc(CNc2nc(-c3cccc(NS(C)(=O)=O)c3)nc3ccccc23)c1", "Potency": "inactive"}
{"smiles": "CNc1ncnc2ccc(-c3ccccc3OC)cc12", "Potency": "inactive"}
{"smiles": "COc1ccc2[nH]cc(CCNc3ncnc4ccc(-c5ccccc5CN(C)C)cc34)c2c1", "Potency": "inactive"}
{"smiles": "COCCNc1nc(-c2cccc(OC)c2)nc2ccccc12", "Potency": "inactive"}
{"smiles": "CN(C)c1ccc(-c2cc(NCc3cccnc3)ncn2)cc1", "Potency": "inactive"}
{"smiles": "COc1ccc2[nH]cc(CCNc3ncncc3-c3ccccc3CN(C)C)c2c1", "Potency": "inactive"}
{"smiles": "Cc1ccccc1-c1nc(-n2ccnc2)c2ccccc2n1", "Potency": "inactive"}
{"smiles": "COc1ccccc1CNc1ccnc(-c2ccccc2C(F)(F)F)n1", "Potency": "inactive"}
{"smiles": "COc1ccccc1-c1nc(NCc2cnc(C)cn2)c2ccccc2n1", "Potency": "inactive"}
{"smiles": "COCCNc1ncnc2ccc(-c3ccccc3CN(C)C)cc12", "Potency": "inactive"}
{"smiles": "Cc1cccc(CNc2ccnc(-c3ccccc3CN(C)C)n2)c1", "Potency": "inactive"}
{"test_system": "not listed separately", "test": "Cell Viability - LYMP2-001 (AID 921);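 also: cells exposed to compound for 24 h at 37 °C; nearly all actives have a fitted effect of over 70% in size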", "details": "LYMP2-001 lymphoblastoid cell viability; series mostly up to 92.2 µM", "method_in_brief": "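Human lymphoblastoid LYMP2-001 cells, 2500 per well, in complete medium, treated 24 h at 37 C. Viability from cellular ATP by CellTiter-Glo luminescence; AC50 from Hill-equation fits of qHTS concentration-response.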"}
{"smiles": "Cc1occc(=O)c1O", "outcome": "inactive"}
{"smiles": "CC1=CC(=O)CC(C)(C)C1(O)/C=C/C(C)=C\\C(=O)O", "note": "(stereo not given)", "outcome": "inactive"}
{"smiles": "COS(C)(=O)=O", "outcome": "inactive"}
{"test_system": "not listed separately", "test": "Confirmation and Secondary Assay for Modulators of Hemoglobin Beta Chain Splicing at IVS2 705 locus (AID 930);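 also: HeLa cells stably expressing the EGFP-705 splicing reporter; GFP fluorescence per well restored by corrected splicing of the IVS2-705 intron in EGFP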", "details": "HeLa EGFP-705 splicing reporter, GFP fluorescence, 48 h; series mostly up to 38.3 µM", "method_in_brief": "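Stable HeLa line with EGFP disrupted by mutant beta-globin intron 2 (705). Overnight attachment, then 2 days of compound at 37C, 5% CO2. Signal: peak GFP intensity summed over objects 5-250 µm.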"}
{"smiles": "CN(Cc1ccco1)c1ccnc(-c2cccc(NS(C)(=O)=O)c2)n1", "outcome": "inactive"}
{"smiles": "COc1ccc2[nH]cc(CCNc3ncnc4ccc(-c5ccc(C(=O)N(C)C)cc5)cc34)c2c1", "outcome": "inactive"}
{"smiles": "CN(C)Cc1ccccc1-c1ccc2ncnc(NCc3ccccc3)c2c1", "outcome": "inactive"}
{"smiles": "Cc1cccc(CNc2cc(-c3ccc(C(=O)N(C)C)cc3)ncn2)c1", "outcome": "inactive"}
{"smiles": "COc1ccc2[nH]cc(CCNc3cc(-c4ccoc4)ncn3)c2c1", "outcome": "inactive"}
{"smiles": "Cc1cccc(CNc2ccnc(-c3ccc(C(=O)N(C)C)cc3)n2)c1", "outcome": "inactive"}
{"smiles": "CN(C)Cc1ccccc1-c1nc(N(C)Cc2ccco2)c2ccccc2n1", "outcome": "inactive"}
{"smiles": "Cc1occc(=O)c1O", "outcome": "inactive"}
{"smiles": "CNc1nc(-c2ccccc2OC)nc2ccccc12", "outcome": "inactive"}
{"smiles": "COc1ccccc1-c1cncnc1NCc1cccc(C)c1", "outcome": "inactive"}
{"smiles": "c1ccc2c(Nc3ccncc3)nc(-c3ccoc3)nc2c1", "outcome": "inactive"}
{"smiles": "CS(=O)(=O)Nc1cccc(-c2nc(N3CCOCC3)c3ccccc3n2)c1", "outcome": "inactive"}
{"smiles": "COS(C)(=O)=O", "outcome": "inactive"}
{"smiles": "Cc1cccc(CNc2nc(-c3cccc(NS(C)(=O)=O)c3)nc3ccccc23)c1", "outcome": "inactive"}
{"smiles": "CNc1ncnc2ccc(-c3ccccc3OC)cc12", "outcome": "inactive"}
{"smiles": "COCCNc1nc(-c2cccc(OC)c2)nc2ccccc12", "outcome": "inactive"}
{"smiles": "COc1ccc2[nH]cc(CCNc3ncncc3-c3ccccc3CN(C)C)c2c1", "outcome": "inactive"}
{"smiles": "Cc1ccccc1-c1nc(-n2ccnc2)c2ccccc2n1", "outcome": "inactive"}
{"smiles": "COc1ccccc1CNc1ccnc(-c2ccccc2C(F)(F)F)n1", "outcome": "inactive"}
{"smiles": "COc1ccccc1-c1nc(NCc2cnc(C)cn2)c2ccccc2n1", "outcome": "inactive"}
{"smiles": "COCCNc1ncnc2ccc(-c3ccccc3CN(C)C)cc12", "outcome": "inactive"}
